This note sets out measurements from PubChem BioAssay AID1981 (Southern Research Specialized Biocontainment Screening …, 2009).

About 480 (22%) of roughly 2,200 compounds were called active. How the calls were made is not given here. Not all results are given here. Entries with a potency or affinity are not part of this list.

The nature of the test: S. Typhimurium GFP fluorescence modified counterscreen for PhoP regulon inhibitor project dose response (AID 1981). The settings on record: 4 h; series mostly up to 150 µM. For orientation: A counterscreen serves to expose hits that act by an unwanted route or on another target.
On to `CCS(=O)(=O)Nc1cc(C(=O)OC)ccc1C(=O)OC`, for which the molecule was called inactive.

On to `Cc1ccc(-n2nnnc2SCC(=O)Nc2ncc(Cc3ccccc3Cl)s2)cc1`, for which the call was inactive.

For the molecule `CCOc1cc(CNn2cnnc2)ccc1OCC(=O)NC1CCCCC1`, the call was inactive.

On to `CCN(CCO)Cc1csc2ccccc12`, for which the outcome was inactive.

Consider `CCOc1ccccc1OCC(=O)Nc1ccc(S(=O)(=O)Nc2nc(C)cc(C)n2)cc1`, for which the result was inactive.

In the case of `CCOCCCNC(=S)Nc1cc(C)cc(C)c1`, the result was inactive.

`COc1cccc(-c2nc(-c3ccc(Br)o3)no2)c1`: the call was inactive.

Take `CCN(CC)c1ccc(/C=C(\C#N)C(=O)NCc2ccco2)cc1`: the molecule was called inactive.

Turning to `Cc1ccc(NC(=S)NCCc2ccccc2)c(C)c1`, the call was inactive.

For `CCc1cccc(NC(=O)CCCSc2nc3ccccc3[nH]2)c1`, the molecule was classed as inactive.

With `Cc1cc(C)cc(-n2c(C)cc(C=C(C#N)C#N)c2C)c1`, the outcome was inactive.

With `CCC(=O)c1ccc(OCC(O)CNCc2ccc(F)cc2)cc1` (stereo unspecified), the outcome was inactive.

For the molecule `CCCc1cnc(NCCNCC(O)COc2ccc(Cl)c(Cl)c2)nc1` (stereo unspecified), the result was inactive.

As to `CC(=O)Nc1ccc(NS(=O)(=O)c2ccc3c(c2)n(C)c(=O)n3C)cc1`, the molecule was called inactive.

Consider `Cc1ccc(NC(NC(=O)c2ccccn2)C(Cl)(Cl)Cl)cc1` (stereo unspecified), for which the molecule was classed as inactive.

With `O=C(NCc1ccco1)c1cccc(Nc2nc3ccc(Br)cc3[nH]2)c1`, the result was inactive.

As for `O=C(NC(=S)N1CCN(c2c(Cl)cccc2[N+](=O)[O-])CC1)c1cccs1`, the molecule was called inactive.

On to `Cc1ccc(C(=O)N/N=C/c2ccc([N+](=O)[O-])s2)cc1`, for which the molecule was classed as inactive.

Take `COc1ccc(/C=N/NC(=O)c2ccc3c(c2)OCCO3)cc1[N+](=O)[O-]`: the result was inactive.

As for `O=C(Nc1cnn(Cc2ccc(F)cc2)c1)c1cnccn1`, the outcome was inactive.

For `Cc1ccccc1-n1nnnc1Sc1nnnn1-c1ccccc1`, the molecule was called inactive.

Regarding `O=C1c2ccccc2C(=O)N1CCc1csc(-c2cccc(Cl)c2)n1`, the result was inactive.

For `O=C(COC(=O)/C=C/c1ccco1)Nc1cccc([N+](=O)[O-])c1`, the molecule was classed as inactive.

As to `CCOc1ccc2c(c1)nc(SCC(=O)c1ccc(Br)s1)n2C`, the outcome was inactive.

Turning to `CC(=O)Nc1c(O)nc(SCC(=O)N2CCN(c3ccc(F)cc3)CC2)[nH]c1=O`, the call was inactive.

Take `Cc1c(Cl)cccc1NC(=O)CSCC(N)=O`: the molecule was classed as inactive.

With `CSCC[C@H](NC(=O)Nc1ccc(C)cc1)C(=O)O`, the result was inactive.

With `N#Cc1c(N)nc(SCC(=O)NC2CCCCC2)c(C#N)c1-c1ccc(Cl)cc1`, the result was inactive.

Regarding `CCCCCCCCn1c2c(c(=N)c3c1CCC3)CCCC2`, the call was inactive.

`CCCCn1c(=N)n(CC(=O)C(C)(C)C)c2ccccc21`: the molecule was called inactive.

Turning to `N=c1c2c(n(Cc3ccc(Br)cc3)c3c1CCC3)CCCC2`, the molecule was called inactive.

As for `CCCCn1c(NCCO)nc2ccccc21`, the molecule was classed as inactive.

On to `CCCCC1CCC(C(=O)Nc2ccccc2)CC1` (stereo unspecified), for which the molecule was called inactive.

On to `COC(=O)C(C)N1C(=O)S/C(=C\c2cc(C)n(-c3ccccn3)c2C)C1=O` (stereo unspecified), for which the molecule was called inactive.

As for `Cc1ccc2nc(-c3ccc(Br)o3)oc(=O)c2c1`, the molecule was classed as inactive.

As for `O=C1N=c2ccccc2=C1c1[nH]c(=S)[nH]c1O`, the outcome was inactive.

Regarding `O=C1c2ccccc2-c2onc3ccc(NCc4ccco4)c1c23`, the call was inactive.

`CCn1c(=N)n(CC(O)c2ccccc2)c2ccccc21` (stereo unspecified): the outcome was inactive.

As for `Cc1ccc(/C=C/c2ccc(=O)n(Cc3ccccc3Cl)n2)cc1`, the outcome was inactive.

On to `[O-]/[N+](=C\c1ccncc1)c1ccccc1`, for which the result was inactive.

Take `CCCn1c(NCCO)nc2ccccc21`: the call was inactive.

On to `c1csc(C2Nc3cccc4cccc(c34)N2)c1`, for which the call was inactive.

Take `Brc1ccc(NC2=Nc3ccccc3CC2)cc1`: the molecule was classed as inactive.

Take `O=C(Nc1cnn(Cc2ccc(Cl)cc2Cl)c1)c1noc2c1CCCC2`: the outcome was inactive.

Regarding `Cc1cccc(-n2c(SCC(N)=O)nc3c(c2=O)C2(CCCC2)Cc2ccccc2-3)c1`, the molecule was called inactive.

Turning to `COC(=O)c1sccc1NC(=O)c1csc2c1CCCC2`, the molecule was classed as inactive.

`Oc1ccccc1CN1CCCN(Cc2ccccc2O)C1`: the outcome was inactive.

Turning to `CC(C)Cc1oc(C(=O)O)cc1CN1CCOCC1`, the molecule was classed as inactive.

Regarding `COc1ccc(NC(=O)CN2CCCCC2)c([N+](=O)[O-])c1`, the molecule was called inactive.

As for `Cc1ccc(Oc2ccc3c(c2)C(=O)N(c2ccc(S(=O)(=O)Nc4nccs4)cc2)C3=O)cc1`, the call was inactive.

As for `COc1cc(OC)cc(C(=O)N[C@H](C(=O)OCC(=O)Nc2ccc(C(N)=O)cc2)C(C)C)c1`, the molecule was called inactive.

In the case of `COc1ccccc1-n1c(SCc2cc(=O)oc3cc(O)ccc23)nc2ccccc2c1=O`, the outcome was inactive.

For the molecule `COc1cccc(C2C3=C(Nc4[nH]n(-c5ccccc5)c(=O)c42)c2ccccc2C3=O)c1` (stereo unspecified), the molecule was called inactive.

Take `CC(C)Oc1cccc(C(=O)NC(=S)Nc2ccccc2)c1`: the molecule was classed as inactive.

Turning to `CC(CO)(CO)NCc1ccc(-c2ccccc2)cc1`, the call was inactive.

With `Cc1cc(C(=O)NCc2ccco2)no1`, the molecule was called inactive.

For the molecule `Cc1cc(SCC(N)=O)nc(SCC(=O)c2ccccc2)n1`, the molecule was called inactive.

`COc1ccccc1NS(=O)(=O)c1cccc(C(=O)N/N=C/c2c(C)nn(-c3ccccc3)c2N2CCCC2)c1`: the outcome was inactive.

As to `CCC(C)n1c(O)c(C(c2ccccn2)c2c(O)n(C(C)CC)c(=S)[nH]c2=O)c(=O)[nH]c1=S` (stereo unspecified), the result was inactive.

On to `Cn1c(=O)c(=O)n(C)c2cc(S(=O)(=O)Nc3ccc4c(c3)OCCO4)ccc21`, for which the molecule was called inactive.

With `Cc1ccc(N(CC(=O)Nc2cccc(C)c2)S(=O)(=O)c2cccc3nonc23)cc1`, the molecule was classed as inactive.

On to `Nc1cc(N2CCCCC2)c(Cl)cc1[N+](=O)[O-]`, for which the call was inactive.

`CCOc1ccc(-c2noc(CCCC(N)=O)n2)cc1OC`: the molecule was classed as inactive.

For the molecule `CCOc1ccc(/C=C/C(=O)Nc2ccc(OC)cc2[N+](=O)[O-])cc1`, the result was inactive.

`Nc1ccc(N(c2ccccc2)c2ccc(N)cc2)cc1`: the outcome was inactive.

For the molecule `Cc1ccccc1C(=O)N(C)Cc1ccccc1`, the call was inactive.

Take `CCC(CC)c1nnc(NC(=O)Oc2ccccc2)s1`: the call was inactive.

In the case of `CCOCc1nnc(NC(=O)COC)s1`, the call was inactive.

As for `Cc1cc(C=O)c(C)n1-c1ccc(Oc2ccc([N+](=O)[O-])cn2)cc1`, the result was inactive.

For `CCCn1nnc(NC(=O)c2ccc(Br)o2)n1`, the call was inactive.

As for `COc1ccccc1CNc1nc2nc(C)c(C)c(=O)n2[nH]1`, the result was inactive.

For the molecule `Brc1cccc(CNCc2cccs2)c1`, the result was inactive.

In the case of `COc1cc(CNCc2cccs2)cc(Br)c1OC`, the molecule was called inactive.

With `c1ccc2c(CCNCc3ccc4c(c3)OCO4)c[nH]c2c1`, the result was inactive.

As to `COc1ccc(CCNC(=S)Nc2cccc3ccccc23)cc1`, the molecule was classed as inactive.

In the case of `Fc1ccc(CCNCc2cccc(Cl)c2)cc1`, the molecule was called inactive.
